# Source: PubChem
# Only some compounds are listed: those with a hit (about 4.8% of all), similar ones and a draw of the others.
# Mot1-301 SUMO = blocks SUMOylation pathway, rescuing yeast Mot1-301 growth; growth rescue, % at 18.8 µM; 320,000 tested, 1% active; S. cerevisiae Mot1-301 growth rescue, ATP luminescence, 38.5C; percent above DMSO median, 100 means doubled;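 active = every valid replicate shows activation above 250% relative to neutral control wells; inactive = the rest, any valid replicate at or below 250%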
# AI-2 QS mod = Vibrio harveyi AI-2 quorum sensing modulation; activity change, % at 7.5 µM; 300,000 tested, 0.4% active; Vibrio harveyi JMH597 AI-2 luminescence/OD600 ratio, 9 h; active compounds read low; strain lacks LuxN and CqsS sensors; 0 = neutral-control median; in the data active = activity change below about -75%, passing the limit was not always enough; inconclusive = no clear call, values can overlap the other calls;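 also: luminescence divided by OD600 gain over 9 h not by final OD600 alone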
# ALR H2O2 inh = human ALR oxidase inhibition via reduced H2O2; P55789; purified ALR, DTT oxidation, H2O2 HRP-luminol luminescence; inhibition, % (no concentration beside the values); 290,000 tested, 3.8% active; AID 485317;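 active = mean replicate inhibition above about 79%, with every replicate also reaching it, limit read from the data; inconclusive = only one of the two criteria met; inactive = mean below limit and not every replicate reaching it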
# Target sequence (P55789 whole entry, looked up): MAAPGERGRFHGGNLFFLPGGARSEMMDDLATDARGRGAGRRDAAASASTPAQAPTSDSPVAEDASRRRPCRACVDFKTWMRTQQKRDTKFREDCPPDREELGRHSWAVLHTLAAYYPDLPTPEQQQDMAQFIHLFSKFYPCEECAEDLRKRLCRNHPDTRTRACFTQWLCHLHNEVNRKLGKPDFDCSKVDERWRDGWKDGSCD
# HIF activator = HIF pathway transcriptional activation; activation, % at 7.5 µM (by protocol); AID 1910; 300,000 tested, 0.32% active; U2OS HRE-luciferase reporter, luminescence; normalized: DMSO 0%, desferrioxamine 100%;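 active = mean activation of at least 10% of the iron chelator positive control signal, with at least half of replicates also reaching 10%; inconclusive = mean and replicate majority disagree about reaching 10%; inactive = mean and most replicates under 10%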
# Numbers stand for hits; – = inactive; ? = inconclusive; · = not tested or not shown.
SMILES,Mot1-301 SUMO,AI-2 QS mod,ALR H2O2 inh,HIF activator
O=C(CSc1nc2ccccc2c(=O)[nH]1)c1ccc(O)c(O)c1,–,–,99,·
Nc1ccc2nc(-c3cccc(-c4nc5ccc(N)cc5[nH]4)c3)[nH]c2c1,–,–,99,–
CN(C)c1cccc(/C=C(\C#N)c2ccccc2)c1,–,–,99,–
O=S(=O)(c1ccc(N2CCC(c3ccc(Cl)cc3)=N2)cc1)N(CCO)CCO,–,–,98,–
CC(=O)NC1=NN(C(C)=O)C2(CCCC2)S1,–,–,–,–
O=C(CCS(=O)(=O)c1ccccc1)NC1CCCCC1,–,–,84,–
CCC(C)NC(=O)Nc1ccc(Br)cc1 (stereo unspecified),–,–,–,–
CSc1nc2cc(Cl)ccc2s1,–,–,·,–
COc1ccccc1-n1nnnc1SCC(=O)N(C)C1CCS(=O)(=O)C1 (stereo unspecified),–,·,–,·
O=C1C[C@@H](c2ccccc2)Oc2cc(O)cc(O)c21,–,–,–,–
COc1cccc(N2CCN(c3ccc4nnc(CCC(=O)Nc5ncccc5C)n4n3)CC2)c1,–,–,99,–
Cc1cc(-c2ccc(C)c(S(=O)(=O)N3CC(=O)Nc4ccccc43)c2)on1,–,–,–,–
CCOC(=O)C1CCN(Cc2oc(CO)cc(=O)c2O)CC1,–,–,91,–
COc1cccc(-c2ccc(NC(=O)C3CCCN(Cc4nccn4C)C3)cc2)c1 (stereo unspecified),–,–,–,–
COC(=O)c1ccccc1NC(=O)CSc1nc2ncccc2[nH]1,–,–,·,–
CC(C)Oc1ccc(CN2CCC(n3nccc3NC(=O)C3CC3)CC2)cc1,–,–,–,–
Nc1c(-c2ccccc2)cnn1-c1cccc([N+](=O)[O-])c1,–,–,88,–
O=C(Nc1ccc2c(c1)nc1n2CCSC1)c1ccco1,–,–,98.8,–
Cc1cccc(-n2cc(-c3ccccc3)[nH]c2=S)c1,–,–,77.0,–
CCN(CC(=O)Nc1ccc2c(c1)OCCO2)C(=O)/C=C/c1cccc(C(F)(F)F)c1,–,·,–,·
CCc1cc(C(=O)N2CCCC(Nc3ccc(F)c(F)c3)C2)n(C)n1 (stereo unspecified),–,–,–,–
COc1ccccc1S(=O)(=O)Cc1ccc(C(=O)N2CCCC2)o1,–,–,93,·
CCn1c(C(=O)O)c(CC(=O)Nc2ccc(Br)cc2C)c2ccccc21,–,–,–,–
CCNC(=O)CN1C(=O)NC2(CCOc3ccccc32)C1=O (stereo unspecified),–,–,·,–
O=C(CSc1nc(N2CCCCC2)nc(N2CCCCC2)n1)N1CCN(c2ccccc2)CC1,·,–,·,–
SMILES,Mot1-301 SUMO,AI-2 QS mod,ALR H2O2 inh,HIF activator
CC1CCc2c(sc(NC(=O)c3ccccc3C(=O)O)c2C#N)C1 (stereo unspecified),–,–,97,–
Cc1nc(C)n(CCNC(=O)c2ccco2)n1,–,–,–,–
O=C1NC(NS(=O)(=O)c2ccccc2)(C(F)(F)F)C(=O)N1c1cccc(Cl)c1 (stereo unspecified),–,–,–,–
N#C/C(=N\Nc1cccc(C(F)(F)F)c1)C(=O)c1csc(-c2cccnc2)n1,–,–,97,–
NS(=O)(=O)c1ccc(Nc2nc(-c3ccc(O)cc3O)cs2)cc1,–,–,98.8,–
c1ccc(Nc2c3c(nc4ccccc24)CCC3)cc1,–,–,·,–
CC(Oc1ccc(Br)cc1)C(=O)NCC(c1cccs1)N1CCOCC1 (stereo unspecified),–,–,–,–
CCCc1cc(=O)[nH]c(SCc2ccccc2Cl)n1,·,–,99,–
CC(=O)Nc1cccc(OCC(O)Cn2cnc3ccccc32)c1 (stereo unspecified),–,–,99.6,–
Cc1cc(C)c(C(=O)Nn2c(C)nc3ccccc3c2=O)cc1C,–,–,–,–
CCCOc1ccc(-c2c(C(=O)N/N=C(\C)c3cccs3)nnn2-c2nonc2N)cc1,–,–,–,–
O=C(NCc1ccccc1)Nc1cccn(Cc2cccc(F)c2)c1=O,–,–,–,–
Nc1ncc(Br)cc1S(=O)(=O)NCCC(=O)N1CCN(c2ccccc2)CC1,–,–,96,–
COc1ccccc1Nc1nnc(SCC(=O)c2c(N)n(C3CC3)c(=O)[nH]c2=O)s1,–,·,–,·
CCC(C(=O)OC(C)C(=O)Nc1ccc(Cl)cn1)c1ccccc1 (stereo unspecified),–,–,–,–
COc1ccccc1N1C(=O)CC(N2CCN(c3ccc(F)cc3)CC2)C1=O (stereo unspecified),–,–,97,–
O=c1cc(-c2ccccc2Cl)oc2c(NS(=O)(=O)c3cc(Cl)cc(Cl)c3O)ccc(O)c12,–,–,97,–
Cc1ccc(NC(=O)NNS(=O)(=O)c2ccc(Br)cc2)cc1,–,–,–,–
O=C(O)COc1ccccc1/C=C1\SC(=O)N(Cc2ccc(F)cc2)C1=O,–,–,98,–
